IL1B secr inh – inflammasome signaling inhibition, IL-1 beta readout; THP-1 LPS/ATP IL-1B secretion, AlphaLISA, 16 h; stronger effect = lower value; activity change, % at 57.5 µM; actives 4.7% (n = 360,000); AID 743279; in the data active = activity change below about -50%; inconclusive = mostly about -30% to -49%; note: % is set by controls: 0 for no effect and ±100 for the full control effect
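Secreted IL-1B measured by AlphaLISA bead assay after 16 h compound exposure of THP-1 cells; compounds (final up to 57.5 uM) added 1 h before LPS (250 ng/mL) and ATP (1.25 mM) stimulation; lower signal means less secretion.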
DT40 TDP1 CPT – growth inhibition of DT40 Tdp1-/-;hTDP1 cells with camptothecin (screen for TDP1 inhibitors); chicken DT40 Tdp1-/-;hTDP1 cells + 20 nM CPT, ATP luminescence, 48 h; Potency, µM (titrated, usually from 46.2 µM), for the others: at the top dose activity change, negative = growth inhibition, hits mostly inhibitors; actives 12% (n = 420,000); AID 686979; note: potency is the fitted concentration of half-maximal effect; % is set by controls: 0 for no effect and ±100 for the full control effect; nearly all actives have a fitted effect of over 55% in size
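Chicken DT40 Tdp1-/- cells stably complemented with human TDP1 were seeded at 400 cells/well in medium containing 20 nM camptothecin, exposed to pin-transferred compounds, and grown at 37 °C for at least 48 hr. Viability was read as ATP luminescence.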
TGFb inhibitor – TGF-b pathway inhibition | HepG2 CAGA-GFP TGF-b/SMAD3 reporter, GFP fluorescence, 18 h; TGF-beta stimulated, 500 pg/mL final | Potency, µM (doses to about 46.1 µM), without a hit: at the highest dose activity, negative = inhibition, most hits filed as inhibitors | actives 1.2% (n = 410,000); note: potency is the fitted concentration of half-maximal effect; % is set by controls: 0 for no effect and ±100 for the full control effect; nearly all actives have a fitted effect of over 65% in size
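Read-out: total well GFP (ex488/em500-530) summed from mean per-cell fluorescence. Cells: HEPG2 CAGA-GFP, 1% FBS DMEM, 18 h at 37 degrees C with 500 pg/mL final TGF-beta. Unstimulated wells served as the full-inhibition control; stimulated DMSO wells = 0%.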
TDP1 cell noCPT – qHTS for Inhibitors of human tyrosyl-DNA phosphodiesterase 1 (TDP1): qHTS in cells in absence of CPT; DT40 Tdp1-/- hTDP1 cells, no CPT, ATP luminescence, 48 h; Potency, µM (highest dose often 46.2 µM), for the others: at the top dose activity change, negative = growth inhibition, most hits filed as inhibitors; actives 15% (n = 420,000); AID 686978, 2013; note: potency is the fitted concentration of half-maximal effect; % is set by controls: 0 for no effect and ±100 for the full control effect; nearly all actives have a fitted effect of over 55% in size
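DT40 Tdp1-/-;hTDP1 cells, no CPT (DMSO vehicle only), 400 cells/well; compounds pin-transferred; ≥48 hr, 37 °C; CellTiter-Glo 30 min RT dark, luminescence read.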
ASM inhibitor – human S-ASM enzyme inhibition; placental ASM, HMU-PC fluorogenic substrate, 60 min; Potency, µM (titrated, usually from 57.5 µM), inactives show at the highest dose activity change, negative = inhibition, hits mostly inhibitors; actives 0.006% (n = 340,000); note: potency is the fitted concentration of half-maximal effect
Target sequence (P17405 47-631 limits assumed): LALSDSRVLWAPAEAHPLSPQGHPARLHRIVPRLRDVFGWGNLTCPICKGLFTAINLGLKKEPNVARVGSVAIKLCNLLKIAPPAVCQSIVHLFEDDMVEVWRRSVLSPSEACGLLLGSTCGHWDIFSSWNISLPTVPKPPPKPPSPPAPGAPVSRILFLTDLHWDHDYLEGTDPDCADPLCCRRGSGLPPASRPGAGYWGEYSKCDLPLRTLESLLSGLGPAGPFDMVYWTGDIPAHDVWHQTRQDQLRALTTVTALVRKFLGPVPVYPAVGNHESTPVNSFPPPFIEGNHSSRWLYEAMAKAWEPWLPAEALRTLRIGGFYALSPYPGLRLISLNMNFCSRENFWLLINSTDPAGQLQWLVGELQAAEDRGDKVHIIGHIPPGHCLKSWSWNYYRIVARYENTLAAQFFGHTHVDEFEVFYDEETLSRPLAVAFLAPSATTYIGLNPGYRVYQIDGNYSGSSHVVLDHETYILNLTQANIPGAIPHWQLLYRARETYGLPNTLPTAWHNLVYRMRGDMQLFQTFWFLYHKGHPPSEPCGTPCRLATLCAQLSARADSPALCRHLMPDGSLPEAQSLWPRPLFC
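HMU-PC0 cleavage (9 uM final) by human placental ASM, 60 min at 37 °C following 10 min compound exposure at RT; stopped at pH 10, fluorescence Ex 386/Em 447 nm.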
HepG2 tox – HepG2 cytotoxicity, counter-screen for TGF-b inhibitors; HepG2 CAGA-GFP viability, ATP luminescence, 18 h; Potency, µM (top dose mostly 46.1 µM), for inactives: top-dose activity change, negative = cytotoxicity, usual class: cytotoxic; actives 0.76% (n = 410,000); AID 588856; note: potency is the fitted concentration of half-maximal effect
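CellTiter-Glo luminescence gave cytotoxicity after 18 hours at 37 degrees C. The cells were HepG2 CAGA-GFP in 1% FBS DMEM, stimulated with 500 pg/mL TGF-beta after compound addition. %Activity was normalised to no-cell wells (complete cell-killing) and DMSO (no toxicity), and curves were fitted and classified.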
The depositor's hits bear a star; ? = inconclusive; · = no result given; [ ] = another dose, or the depositor's remark. In the library only some 19% were active in any assay of this set; here they are far more common. Unless noted, calls come from the whole dose curve; as a rule, active = well fitted curve in the direction sought with a large enough effect; inconclusive = small, poorly fitted or top-dose-only effect, or another doubt; inactive = no such curve, though single readings can be large; an effect the other way counts as inactive or inconclusive.

SMILES | IL1B secr inh | DT40 TDP1 CPT | TGFb inhibitor | TDP1 cell noCPT | ASM inhibitor | HepG2 tox
Cn1c(CCN2CCN(c3ccccn3)CC2)nc2cc(NC(=O)COc3ccccc3)ccc21 | -13.6 | ? | ? | 25.9µM* | -0.7% | -17.6%
Cc1ccc(N2CCN(C(=O)Cn3ncc4c([nH]c5ccc(C)cc54)c3=O)CC2)c(C)c1 | · | -24.9% | 6.3% | -29.4% | · | -6.9%
Cc1cc(OCc2cc(C(=O)NC(C)c3cnn(C)c3)no2)cc(C)c1Cl (stereo not given) | -9.4 | 18.4µM* | -10.6% | 16.4µM* | · | -27.1%
CC1=C(C(N)=O)C(c2ccccc2)n2nc(-c3ccncc3)nc2N1 (stereo not given) | 6.0 | -5.5% | 3.1% | -5.9% | 2.8% | -3.9%
COc1ccc(CC(N)c2csc(NC(=O)NCCc3ccccc3)n2)cc1 (stereo not given) | ? | ? | ? | ? | · | -75.1%
COc1ccc(C(=O)NCc2nc(-c3cccc(NC(=O)c4ccc(C)s4)c3)oc2C)cc1 | · | -0.2%[9.04 µM] | · | 14.6µM* | · | ·
O=C(NCCN1CCOCC1)c1sc2ccccc2c1Cl | 20.0 | 7.1% | -28.4% | ? | -2.2% | -1.1%
O=C(C1CCCN(S(=O)(=O)c2ccccc2)C1)N1CCCCCC1 (stereo not given) | -0.1 | -27.1% | -20.4% | 16.4µM* | 3.0% | 15.0%
CCOc1ccc(NC(=O)Cn2cc(C(=O)c3ccccc3)c(=O)c3cc4c(cc32)OCCO4)cc1 | · | -17.6% | 2.8% | -18.6% | · | 3.8%
C=CCN(CC=C)Cc1cc(=O)oc2ccc3ccccc3c12 | 0.0 | 16.4µM* | ? | 16.4µM* | · | -16.8%
Cc1cccc(N2CCN(C(=O)c3ccc(N4CCCC4=O)cc3)CC2)c1C | -25.2 | 11.6µM* | 5.3% | 23.1µM* | 3.0% | -1.6%
COc1ccc(CCNC(=O)c2ccc(CS(=O)Cc3ccc(C)cc3)o2)cc1OC (stereo not given) | 3.7 | ? | 7.6% | -19.0% | -1.6% | 0.2%
CCCCn1c(SCc2c(C)noc2C)nc2cc(S(N)(=O)=O)ccc21 | ? | 13µM* | 0.7% | ? | -1.0% | -32.8%
O=S(=O)(Nc1cccc2ncccc12)c1cccc(C(F)(F)F)c1 | 47.3 | ? | ? | 9.2µM* | -0.6% | -19.3%
CC1(C(=O)N2CCC(CC3CC(c4cccc(Br)c4)=NO3)(C(=O)NCC3CCCCC3)CC2)CC1 (stereo not given) | ? | 18.4µM* | ? | 18.4µM* | -6.5% | 1.5%
COc1ccc(CNC(=O)c2cc3c(=O)n(Cc4ccco4)ccc3nc2C)cc1 | · | -24.1% | ? | -17.3% | · | -11.7%
CCCCN(CC)C(=O)c1cc2c(=O)[nH]c3ccc(C)cc3c2s1 | 0.0 | ? | -9.4% | ? | 21.2% | -12.5%
CCOC(=O)/C(=C\C=C1/Sc2cc(OCC)c(OCC)cc2N1CC)C(C)=O | -93.0* | 1.84µM* | 251.6% | 2.31µM* | -10.6% | 9.7%
Cc1cc2nc(N3C(=O)CNC3=S)sc2cc1C | -97.2* | ? | ? | 5.8µM* | 1.7% | -35.6%
COc1cccc(NC(=O)COC(=O)c2nc3nccc(C)n3n2)c1 | 2.3 | 6.0% | -19.0% | -0.2% | -0.7% | 3.5%
COc1ccc(C(C)=O)cc1CS(=O)(=O)CC(=O)O | 0.0 | 19.9% | 1.2% | 10.1% | 0.4% | -30.7%
Cc1noc(/C=C/c2ccco2)c1S(=O)(=O)N1CCC(C(=O)Nc2ccc(F)c(Cl)c2)CC1 | · | 5.17µM* | 2.51µM* | 4.61µM* | · | -9.9%
O=C(COc1ccc(F)cc1)Nc1c(C(=O)N2CCC(N3CCCCC3)CC2)oc2ccccc12 | ? | ? | 17.4% | 7.31µM* | 3.8% | -36.1%

High-throughput results (PubChem BioAssay)
